± gives the standard deviation of the averaged measurements. In all, about 1,600 compounds were measured (“normalized intracellular growth (luminescence, IQM-normalized) in RAW264.7 macrophages”: median about 1, lowest 2% from about 0.43 on). The full list was thinned out, with the lowest values kept by preference.
System: Salmonella enterica serovar Typhimurium SL1344
Assay: normalized intracellular growth (luminescence, IQM-normalized) in RAW264.7 macrophages (fraction of plate interquartile mean); higher = more bacterial growth (less inhibition)
Details: 10 µM

Structure (SMILES) | normalized intracellular growth (time point: T3 (3 h)) | normalized intracellular growth (time point: Tfinal (~6 h))
CC1=C(C)C(=O)C(C(CCCCCC(=O)O)c2ccccc2)=C(C)C1=O (configuration not stated) | 0.994 ± 0.042 | 1.18 ± 0.085
Cc1c(C)c2c(c(C)c1O)CCC(C)(CCCC(C)CCCC(C)CCCC(C)C)O2 (stereo not drawn) [alpha-TOCHOPHEROL] | 0.999 ± 0.14 | 1.1 ± 0.13
C[C@]12C=CC(=O)C=C1CC[C@@H]1[C@@H]2[C@@H](O)C[C@@]2(C)[C@H]1CC[C@]2(O)C(=O)CO | 0.8 ± 0.15 | 0.888 ± 0.078
COc1cc(Cc2cnc(N)nc2N)cc(OC)c1OC | 0.563 ± 0.068 | 0.155 ± 0.025
O=C([O-])C(O)[C@H](O)[C@@H](O)[C@H](O)[C@H](O)CO.O=C([O-])C(O)[C@H](O)[C@@H](O)[C@H](O)[C@H](O)CO.[Ca+2] (some centres not stated) | 1.04 ± 0.019 | 1.06 ± 0.18
NC(=O)NS(=O)(=O)c1ccc(N)cc1 | 0.98 ± 0.031 | 0.881 ± 0.095
CCn1cc(C(=O)O)c(=O)c2cc(F)c(N3CCN(C)CC3)cc21 | 1.11 ± 0.11 | 0.012 ± 0.0031
COc1ccc2cc(C(C)C(=O)O)ccc2c1 (configuration not stated) | 1.04 ± 0.036 | 1.09 ± 0.089
CC(=O)Nc1ccc(S(=O)(=O)c2ccc(NC(C)=O)cc2)cc1 | 1.01 ± 0.04 | 0.912 ± 0.062
NC(=O)c1cc[n+](CC2=C(C(=O)O)N3C(=O)[C@@H](NC(=O)[C@@H](c4ccccc4)S(=O)(=O)[O-])[C@H]3SC2)cc1 | 0.999 ± 0.056 | 1.05 ± 0.028
CC[n+]1c(-c2ccccc2)c2cc(N)ccc2c2ccc(N)cc21 | 0.993 ± 0.05 | 1.13 ± 0.11
N=C(NCCCCCCNC(=N)NC(=N)Nc1ccc(Cl)cc1)NC(=N)Nc1ccc(Cl)cc1 | 0.912 ± 0.078 | 1.15 ± 0.014
NC(=O)C1(N2CCCCC2)CCN(CCCC(=O)c2ccc(F)cc2)CC1 | 0.984 ± 0.085 | 0.965 ± 0.16
NC(=O)c1ccccc1O | 1.04 ± 0.085 | 0.978 ± 0.036
NC(=O)[C@@H]1CCCN1C(=O)[C@H](Cc1c[nH]cn1)NC(=O)[C@@H]1CCC(=O)N1 | 1.02 ± 0.038 | 0.959 ± 0.044
CN1CCN(c2c(F)cc3c(=O)c(C(=O)O)cn4c3c2SCC4)CC1 | 0.982 ± 0.061 | 0.095 ± 0.094
O=C1C2CC3CC1CC(O)(C3)C2 | 1 ± 0.017 | 1.06 ± 0.065
Cc1nnc(SCC2=C(C(=O)O)N3C(=O)[C@@H](NC(=O)Cn4cnnn4)[C@H]3SC2)s1 | 1.09 ± 0.087 | 1.2 ± 0.074
CS(=O)(=O)c1ccc([C@@H](O)[C@@H](CF)NC(=O)C(Cl)Cl)cc1 | 1.27 ± 0.096 | 0.22 ± 0.17
O=C(c1cccnc1)N1CCOCC1 | 1.01 ± 0.09 | 0.728 ± 0.18
OC[C@@H](O)[C@@H](O)CO | 0.947 ± 0.1 | 1.08 ± 0.11
CC1=C(C(=O)O)N2C(=O)[C@@H](NC(=O)[C@H](N)c3ccccc3)[C@H]2SC1 | 1.017 ± 0.0017 | 1.07 ± 0.1
O=C(O)C1=C(CSc2nnnn2CS(=O)(=O)O)CS[C@@H]2[C@H](NC(=O)[C@H](O)c3ccccc3)C(=O)N12 | 0.979 ± 0.034 | 0.824 ± 0.19

Structure (SMILES) | normalized intracellular growth (time point: T3 (3 h)) | normalized intracellular growth (time point: Tfinal (~6 h))
OC[C@H]1O[C@H](O[C@]2(CCl)O[C@H](CCl)[C@@H](O)[C@@H]2O)[C@H](O)[C@@H](O)[C@H]1Cl | 0.91 ± 0.095 | 0.0259 ± 0.0051
FCOC(C(F)(F)F)C(F)(F)F | 1.01 ± 0.052 | 0.806 ± 0.18
O=C1c2ccccc2C(=O)C1c1ccc(Br)cc1 | 1.08 ± 0.047 | 1.15 ± 0.21
CN(C)c1cnccn1 | 0.967 ± 0.046 | 0.904 ± 0.32
NCCNCCNCCN | 0.972 ± 0.044 | 1.2 ± 0.037
CCC(=O)O[C@H]1[C@H](O[C@@H]2[C@@H](C)[C@H](O[C@H]3C[C@@](C)(OC)[C@@H](O)[C@H](C)O3)[C@@H](C)C(=O)O[C@H](CC)[C@@](C)(O)[C@H](O)[C@@H](C)C(=O)[C@H](C)C[C@@]2(C)O)O[C@H](C)C[C@@H]1N(C)C | 0.792 ± 0.092 | 0.901 ± 0.065
CO/N=C(\C(=O)N[C@@H]1C(=O)N2C(C(=O)O)=C(CSc3nc(=O)c(O)nn3C)CS[C@H]12)c1csc(N)n1 | 0.891 ± 0.022 | 0.311 ± 0.035
COc1c2occc2cc2ccc(=O)oc12 | 1.15 ± 0.034 | 1.36 ± 0.076
CC(O)CC(C)(C)O (configuration not stated) | 1.05 ± 0.086 | 0.769 ± 0.19
CO/N=C(\C(=O)N[C@@H]1C(=O)N2C(C(=O)O)=C(C[N+]3(C)CCCC3)CS[C@H]12)c1csc(N)n1 | 1.01 ± 0.054 | 0.0358 ± 0.0021
CNC(=N)NCCC[C@H](N)C(=O)O | 1.11 ± 0.029 | 0.921 ± 0.26
O=c1[nH]c(=O)c2ccccc2o1 | 0.963 ± 0.026 | 1.02 ± 0.078
O=C(CCCN1CCC(O)(c2ccc(Br)cc2)CC1)c1ccc(F)cc1 | 0.391 ± 0.23 | 1.28 ± 0.14
CO/N=C(\C(=O)N[C@@H]1C(=O)N2C(C(=O)OCOC(=O)C(C)(C)C)=C(/C=C\c3scnc3C)CS[C@H]12)c1csc(N)n1 | 0.923 ± 0.047 | 0.0689 ± 0.074
C1CNCCN1 | 0.991 ± 0.091 | 0.655 ± 0.077
CN(C)[C@@H]1C(O)=C(C(=O)NCN2CCCC2)C(=O)[C@@]2(O)C(O)=C3C(=O)c4c(O)cccc4[C@@](C)(O)[C@H]3C[C@@H]12 | 0.973 ± 0.013 | 0.683 ± 0.41
CC(=O)Nc1ccc(S(=O)(=O)Nc2ccc([N+](=O)[O-])cc2)cc1 | 0.992 ± 0.038 | 1.03 ± 0.15
NCCCC(=O)O [gamma-AMINOBUTYRIC ACID] | 0.9762 ± 0.0094 | 1.05 ± 0.096
CCCCCCCCCCOc1cc2c(O)c(C(=O)OCC)cnc2cc1OCC | 0.942 ± 0.08 | 0.973 ± 0.13
C[C@@H]1NC(=O)[C@@H](N)CNC(=O)[C@H](C2CCNC(=N)N2)NC(=O)/C(=C/NC(N)=O)NC(=O)[C@H](CNC(=O)CC(N)CCCN)NC1=O.N=C1NCC[C@H]([C@@H]2NC(=O)/C(=C/NC(N)=O)NC(=O)[C@H](CNC(=O)C[C@@H](N)CCCN)NC(=O)[C@H](CO)NC(=O)[C@@H](N)CNC2=O)N1 | 0.976 ± 0.016 | 0.966 ± 0.059
N[C@H]1C(O)O[C@H](CO)[C@@H](O)[C@@H]1O (some centres not stated) | 0.967 ± 0.045 | 0.999 ± 0.058
C[C@@H]1CN(c2c(F)c(N)c3c(=O)c(C(=O)O)cn(C4CC4)c3c2F)C[C@H](C)N1 | 1.08 ± 0.037 | 0.0132 ± 0.002
C[C@@H]1CN(c2c(F)c(F)c3c(=O)c(C(=O)O)cn(C4CC4)c3c2F)C[C@H](C)N1 | 0.986 ± 0.025 | 0.0257 ± 0.0074

Reference: the supplement of paper PMC6331611
